The supplement of paper PMC10849652
About 7,900 targets were measured; listed, in parts, are those with a hit and a random draw of the rest. About 0.6% of all pairs of compound and target were hits. A number with no mark means an inactive call.

Legend:
Assay in all cases: log2 fold change, soluble protein after heating vs DMSO (PISA); higher = thermal stabilisation; K562 cells, 10 uM, 30 min; active = over 0.2 and 3.5 SD of the protein, either way, in both replicates (recomputed)
saracatinib = compound: CN1CCN(CCOc2cc(OC3CCOCC3)c3c(Nc4c(Cl)ccc5c4OCO5)ncnc3c2)CC1 [saracatinib]
How it was run: (§1)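 For each measurement, 10 μM compound was applied for 30 min to K562 cells at 2×10^6 cells/mL. Aliquots were heated for 3 min across 48°C-58°C, pooled, and extracted in PBS with 0.5% NP-40 at 4°C; the supernatant after 21,000xg for 90 min was soluble protein. This was quantified by TMTpro 16plex LC-MS/MS with channel sums equalised, and thermal stability was reported relative to control samples from duplicates, on a log2 fold-change scale.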

sotrastaurin = compound: CN1CCN(c2nc(C3=C(c4c[nH]c5ccccc45)C(=O)NC3=O)c3ccccc3n2)CC1 [sotrastaurin]
How it was run: as §1

alvocidib = compound: CN1CC[C@H](c2c(O)cc(O)c3c(=O)cc(-c4ccccc4Cl)oc23)[C@H](O)C1 [alvocidib]
How it was run: as §1

Tubastatin A = compound: CN1CCc2c(c3ccccc3n2Cc2ccc(C(=O)NO)cc2)C1 [Tubastatin A]
How it was run: as §1

[1] = compound: CNC(=O)C1=CC=CC=C1NC2=NC(=NC=C2Cl)NC3=C(C=C(C=C3)N4CCOCC4)OC
How it was run: as §1

defactinib = compound: CNC(=O)c1ccc(Nc2ncc(C(F)(F)F)c(NCc3nccnc3N(C)S(C)(=O)=O)n2)cc1 [defactinib]
How it was run: as §1

rucaparib = compound: CNCc1ccc(-c2[nH]c3cc(F)cc4c3c2CCNC4=O)cc1 [rucaparib]
How it was run: as §1

[2] = compound: CNc1nc(-c2ccc3c(N)n[nH]c3c2)cc(N2C[C@@H](C(=O)NC3CCCCC3)CC[C@H]2C)n1
How it was run: as §1

encorafenib = compound: COC(=O)N[C@@H](C)CNc1nccc(-c2cn(C(C)C)nc2-c2cc(Cl)cc(NS(C)(=O)=O)c2F)n1 [encorafenib]
How it was run: as §1

[3] = compound: COC(=O)[C@H](CCSC)NC(=O)C1=C(C=C(C=C1)NC[C@H](CS)N)C2=CC=CC=C2
How it was run: as §1

[4] = compound: COC1=CC=C(C=C1)CN2C=CC3=C2C=C(C=C3)C(=O)NO
How it was run: as §1

filanesib = compound: CON(C)C(=O)N1N=C(c2cc(F)ccc2F)S[C@@]1(CCCN)c1ccccc1 [filanesib]
How it was run: as §1

zotarolimus = compound: CO[C@H]1C[C@@H]2CC[C@@H](C)[C@@](O)(O2)C(=O)C(=O)N2CCCC[C@H]2C(=O)O[C@H]([C@H](C)C[C@@H]2CC[C@H](n3cnnn3)[C@H](OC)C2)CC(=O)[C@H](C)/C=C(\C)[C@@H](O)[C@@H](OC)C(=O)[C@H](C)C[C@H](C)/C=C/C=C/C=C/1C [zotarolimus]
How it was run: as §1

idasanutlin = compound: COc1cc(C(=O)O)ccc1NC(=O)[C@@H]1N[C@@H](CC(C)(C)C)[C@](C#N)(c2ccc(Cl)cc2F)[C@H]1c1cccc(Cl)c1F [idasanutlin]
How it was run: as §1

alisertib = compound: COc1cc(Nc2ncc3c(n2)-c2ccc(Cl)cc2C(c2c(F)cccc2OC)=NC3)ccc1C(=O)O [alisertib]
How it was run: as §1

[5] = compound: COc1cc2nc(-c3cc(F)ccc3O)nc(N[C@@H]3CNC[C@H]3C(C)(C)O)c2cc1OC
How it was run: as §1

gefitinib = compound: COc1cc2ncnc(Nc3ccc(F)c(Cl)c3)c2cc1OCCCN1CCOCC1 [gefitinib]
How it was run: as §1

[6] = compound: COc1cccc2cc(-c3nc([C@H]4CC[C@H](C(=O)O)CC4)n4ncnc(N)c34)[nH]c12
How it was run: as §1

lapatinib = compound: CS(=O)(=O)CCNCc1ccc(-c2ccc3ncnc(Nc4ccc(OCc5cccc(F)c5)c(Cl)c4)c3c2)o1 [lapatinib]
How it was run: as §1

pictilisib = compound: CS(=O)(=O)N1CCN(Cc2cc3nc(-c4cccc5[nH]ncc45)nc(N4CCOCC4)c3s2)CC1 [pictilisib]
How it was run: as §1

Sequence of UniProt Q14624 (Q14624 whole entry, looked up): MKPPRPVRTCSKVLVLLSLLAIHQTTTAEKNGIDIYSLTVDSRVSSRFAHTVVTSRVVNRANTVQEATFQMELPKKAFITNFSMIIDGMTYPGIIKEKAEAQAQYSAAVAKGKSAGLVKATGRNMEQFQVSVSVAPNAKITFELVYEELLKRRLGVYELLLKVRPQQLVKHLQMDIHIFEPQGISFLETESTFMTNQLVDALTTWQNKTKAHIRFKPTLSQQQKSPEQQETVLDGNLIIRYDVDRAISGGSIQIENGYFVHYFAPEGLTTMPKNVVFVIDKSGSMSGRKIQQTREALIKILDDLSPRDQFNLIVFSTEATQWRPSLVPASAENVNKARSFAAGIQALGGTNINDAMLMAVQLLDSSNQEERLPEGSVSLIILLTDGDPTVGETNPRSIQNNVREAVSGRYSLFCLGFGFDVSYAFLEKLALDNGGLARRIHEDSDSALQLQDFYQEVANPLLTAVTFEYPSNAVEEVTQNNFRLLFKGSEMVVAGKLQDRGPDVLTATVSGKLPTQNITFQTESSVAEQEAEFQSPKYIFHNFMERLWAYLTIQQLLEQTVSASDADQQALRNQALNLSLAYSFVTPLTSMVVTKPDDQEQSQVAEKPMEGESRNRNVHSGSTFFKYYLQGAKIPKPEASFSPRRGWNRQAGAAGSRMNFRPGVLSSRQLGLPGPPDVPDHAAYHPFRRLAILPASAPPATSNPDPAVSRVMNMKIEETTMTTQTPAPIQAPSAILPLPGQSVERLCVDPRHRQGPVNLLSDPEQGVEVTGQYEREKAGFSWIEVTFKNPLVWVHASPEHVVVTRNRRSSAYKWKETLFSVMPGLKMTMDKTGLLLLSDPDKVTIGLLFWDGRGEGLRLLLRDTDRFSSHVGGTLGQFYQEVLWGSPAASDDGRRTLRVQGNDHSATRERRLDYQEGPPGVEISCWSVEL
Sequence of UniProt O43766 (O43766 whole entry, looked up): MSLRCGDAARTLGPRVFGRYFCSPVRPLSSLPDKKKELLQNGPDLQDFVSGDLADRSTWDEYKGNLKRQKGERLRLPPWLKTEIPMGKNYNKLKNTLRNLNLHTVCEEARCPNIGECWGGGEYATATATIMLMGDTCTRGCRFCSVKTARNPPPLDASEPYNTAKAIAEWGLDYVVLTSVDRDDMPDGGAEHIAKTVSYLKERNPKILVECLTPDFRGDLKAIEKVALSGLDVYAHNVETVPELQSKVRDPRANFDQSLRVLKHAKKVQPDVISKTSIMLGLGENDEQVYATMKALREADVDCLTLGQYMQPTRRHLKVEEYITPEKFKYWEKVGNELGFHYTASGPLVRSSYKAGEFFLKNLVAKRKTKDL
Sequence of UniProt Q9H9P8 (Q9H9P8 whole entry, looked up): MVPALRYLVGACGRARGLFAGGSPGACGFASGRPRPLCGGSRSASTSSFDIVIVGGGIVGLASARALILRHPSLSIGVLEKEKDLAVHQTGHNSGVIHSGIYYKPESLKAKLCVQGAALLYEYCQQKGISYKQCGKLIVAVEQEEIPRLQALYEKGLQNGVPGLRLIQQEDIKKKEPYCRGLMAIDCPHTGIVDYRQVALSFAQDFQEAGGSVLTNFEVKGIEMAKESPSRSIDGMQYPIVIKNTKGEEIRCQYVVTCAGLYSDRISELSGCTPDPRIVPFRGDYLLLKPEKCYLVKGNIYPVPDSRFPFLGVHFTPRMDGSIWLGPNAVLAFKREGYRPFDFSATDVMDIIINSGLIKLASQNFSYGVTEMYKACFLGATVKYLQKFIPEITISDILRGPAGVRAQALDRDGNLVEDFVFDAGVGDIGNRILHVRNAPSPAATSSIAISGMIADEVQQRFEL
Sequence of UniProt Q9H0B6 (Q9H0B6 whole entry, looked up): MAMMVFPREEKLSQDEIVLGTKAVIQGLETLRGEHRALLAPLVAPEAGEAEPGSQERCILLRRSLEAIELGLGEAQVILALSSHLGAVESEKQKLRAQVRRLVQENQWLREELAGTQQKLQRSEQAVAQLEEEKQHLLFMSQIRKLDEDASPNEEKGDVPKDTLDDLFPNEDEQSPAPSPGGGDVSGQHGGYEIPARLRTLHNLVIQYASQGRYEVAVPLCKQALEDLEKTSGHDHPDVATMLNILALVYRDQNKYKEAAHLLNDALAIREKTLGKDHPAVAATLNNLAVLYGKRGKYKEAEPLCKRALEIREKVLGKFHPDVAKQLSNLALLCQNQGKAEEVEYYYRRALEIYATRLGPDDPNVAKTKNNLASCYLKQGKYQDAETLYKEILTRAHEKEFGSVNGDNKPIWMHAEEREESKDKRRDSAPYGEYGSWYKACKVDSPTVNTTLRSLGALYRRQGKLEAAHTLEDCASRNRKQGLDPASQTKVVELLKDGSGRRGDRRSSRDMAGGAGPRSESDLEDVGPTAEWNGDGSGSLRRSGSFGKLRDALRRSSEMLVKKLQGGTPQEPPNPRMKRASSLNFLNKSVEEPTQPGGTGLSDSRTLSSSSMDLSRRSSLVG
Sequence of UniProt Q14974 (Q14974 whole entry, looked up): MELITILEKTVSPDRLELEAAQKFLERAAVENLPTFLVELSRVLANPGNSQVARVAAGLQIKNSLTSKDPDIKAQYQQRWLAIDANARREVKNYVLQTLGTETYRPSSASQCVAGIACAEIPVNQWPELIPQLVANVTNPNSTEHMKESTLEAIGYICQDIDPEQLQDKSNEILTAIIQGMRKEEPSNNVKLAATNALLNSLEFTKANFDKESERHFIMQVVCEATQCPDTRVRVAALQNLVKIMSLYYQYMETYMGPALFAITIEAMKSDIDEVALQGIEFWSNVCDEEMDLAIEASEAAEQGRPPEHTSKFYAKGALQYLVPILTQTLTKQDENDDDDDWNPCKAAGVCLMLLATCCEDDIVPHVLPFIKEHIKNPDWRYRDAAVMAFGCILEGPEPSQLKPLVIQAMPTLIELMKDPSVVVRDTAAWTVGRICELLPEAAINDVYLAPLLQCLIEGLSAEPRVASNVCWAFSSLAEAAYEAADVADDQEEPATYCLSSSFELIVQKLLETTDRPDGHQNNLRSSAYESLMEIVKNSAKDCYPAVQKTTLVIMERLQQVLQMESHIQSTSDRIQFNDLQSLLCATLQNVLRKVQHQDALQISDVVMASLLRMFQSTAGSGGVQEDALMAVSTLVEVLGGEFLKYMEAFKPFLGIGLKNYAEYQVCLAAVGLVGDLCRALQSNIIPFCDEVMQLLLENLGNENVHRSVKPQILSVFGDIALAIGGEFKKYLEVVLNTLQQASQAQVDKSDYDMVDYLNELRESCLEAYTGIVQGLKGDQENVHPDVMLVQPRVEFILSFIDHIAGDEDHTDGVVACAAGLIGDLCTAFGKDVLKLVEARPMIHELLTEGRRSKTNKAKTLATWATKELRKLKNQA
Sequence of UniProt Q9Y496 (Q9Y496 whole entry, looked up): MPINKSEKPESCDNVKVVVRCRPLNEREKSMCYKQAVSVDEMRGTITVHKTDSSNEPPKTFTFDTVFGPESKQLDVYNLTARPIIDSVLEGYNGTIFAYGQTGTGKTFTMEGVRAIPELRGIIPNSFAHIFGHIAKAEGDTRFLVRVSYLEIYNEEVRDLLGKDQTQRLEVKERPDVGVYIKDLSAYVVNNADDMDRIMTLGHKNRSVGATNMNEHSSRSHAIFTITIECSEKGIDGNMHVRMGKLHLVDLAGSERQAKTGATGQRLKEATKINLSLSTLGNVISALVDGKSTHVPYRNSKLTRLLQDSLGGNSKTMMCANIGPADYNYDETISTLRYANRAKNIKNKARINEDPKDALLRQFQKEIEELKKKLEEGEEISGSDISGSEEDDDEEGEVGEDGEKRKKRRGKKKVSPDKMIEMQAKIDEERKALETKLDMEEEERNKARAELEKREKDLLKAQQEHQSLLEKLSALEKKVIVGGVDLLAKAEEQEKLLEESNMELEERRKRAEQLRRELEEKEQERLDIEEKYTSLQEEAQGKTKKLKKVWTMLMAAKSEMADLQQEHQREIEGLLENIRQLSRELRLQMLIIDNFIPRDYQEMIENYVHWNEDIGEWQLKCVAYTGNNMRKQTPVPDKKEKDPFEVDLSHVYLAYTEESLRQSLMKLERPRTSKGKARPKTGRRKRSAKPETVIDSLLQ
Sequence of UniProt Q9BPX6 (Q9BPX6 whole entry, looked up): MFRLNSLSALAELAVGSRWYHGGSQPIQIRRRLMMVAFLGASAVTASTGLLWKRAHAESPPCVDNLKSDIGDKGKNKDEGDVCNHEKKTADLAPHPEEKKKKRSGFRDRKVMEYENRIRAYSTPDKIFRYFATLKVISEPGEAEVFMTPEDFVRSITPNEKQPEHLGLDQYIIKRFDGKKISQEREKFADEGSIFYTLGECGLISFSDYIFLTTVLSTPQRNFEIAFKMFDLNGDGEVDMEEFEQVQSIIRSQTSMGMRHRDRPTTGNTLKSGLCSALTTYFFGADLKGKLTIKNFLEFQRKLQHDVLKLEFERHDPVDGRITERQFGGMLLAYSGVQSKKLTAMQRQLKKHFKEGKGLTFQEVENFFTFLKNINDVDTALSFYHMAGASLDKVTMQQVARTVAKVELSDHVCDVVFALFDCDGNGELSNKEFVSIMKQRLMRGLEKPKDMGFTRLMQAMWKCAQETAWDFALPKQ

Row | Target | log2 fold change (saracatinib) | log2 fold change (sotrastaurin) | log2 fold change (alvocidib) | log2 fold change (Tubastatin A) | log2 fold change [1] | log2 fold change (defactinib) | log2 fold change (rucaparib) | log2 fold change [2] | log2 fold change (encorafenib) | log2 fold change [3] | log2 fold change [4] | log2 fold change (filanesib) | log2 fold change (zotarolimus) | log2 fold change (idasanutlin) | log2 fold change (alisertib) | log2 fold change [5] | log2 fold change (gefitinib) | log2 fold change [6] | log2 fold change (lapatinib) | log2 fold change (pictilisib)
1 | KIF3A (UniProt Q9Y496) | -0.102 | -0.073 | -0.02 | -0.031 | 0.085 | 0.013 | 0.292 | 0.037 | 0.003 | 0.005 | 0.219 | -0.091 | -0.004 | 0.056 | -0.027 | 0.137 | -0.129 | 0 | -0.063 | 0.146
2 | LIAS (UniProt O43766) | 0.049 | 0.271 (active) | 0.065 | -0.056 | 0.029 | 0.018 | 0.017 | -0.027 | 0 | 0.022 | -0.131 | -0.049 | -0.097 | -0.032 | -0.041 | 0.132 | 0.014 | 0.036 | -0.051 | 0.078
3 | KPNB1 (UniProt Q14974) | -0.076 | -0.21 | -0.01 | 0.031 | 0.043 | -0.039 | 0.126 | 0.032 | 0.201 | -0.063 | 0.033 | -0.024 | 0.052 | -0.048 | -0.07 | -0.065 | -0.063 | -0.076 | -0.001 | -0.032
4 | L2HGDH (UniProt Q9H9P8) | -0.009 | 0.091 | -0.039 | -0.002 | -0.017 | -0.011 | -0.005 | 0.012 | -0.022 | 0.049 | 0.096 | -0.121 | 0.07 | -0.037 | -0.019 | -0.034 | -0.01 | 0.041 | -0.069 | 0.115
5 | MICU1 isoform 3 (UniProt Q9BPX6) | -0.073 | 0 | 0.005 | -0.007 | -0.054 | 0.172 | 0.134 | -0.012 | 0.121 | -0.05 | -0.047 | -0.031 | -0.034 | 0.05 | -0.011 | -0.278 (active) | 0.02 | -0.056 | 0.019 | -0.038
6 | ITIH4 (UniProt Q14624) | 0.045 | 0.271 | 0.005 | -0.003 | -0.001 | 0.101 | -0.142 | -0.124 | -0.001 | -0.009 | 0.252 | -0.174 | -0.896 (active) | 0.184 | -0.047 | -0.146 | -0.093 | 0.277 | -0.034 | -0.241
7 | LARP1 (UniProt Q6PKG0) | -0.023 | -0.029 | 0.12 | 0.059 | 0.05 | 0.089 | 0.11 | 0.004 | 0.039 | 0.01 | 0 | 0.048 | -0.048 | 0.089 | 0.137 | -0.001 | -0.049 | -0.161 | 0.023 | -0.152
8 | KLC2 (UniProt Q9H0B6) | -0.107 | -0.032 | -0.095 | 0.086 | -0.017 | -0.13 | 0.001 | 0.051 | 0.036 | -0.051 | 0.06 | -0.038 | -0.028 | -0.065 | -0.047 | -0.133 | 0.017 | 0 | -0.005 | 0.083
